# LASV entry inh = blocks Lassa virus binding to or entry into cells; Potency, µM (top dose mostly 37.9 µM), inactives show at the highest dose activity change, negative = inhibition, usual class: inhibitors; hit rate 1.2% among 300,000; Lassa virus pseudotype entry inhibition, cell reporter; calls by dose curve; tested in HEK293 cells; also: potency is read from the fitted curve at half-maximal effect; nearly all actives have a fitted effect of over 50% in size
# HCMV antiviral = inhibitors of human cytomegalovirus | hit rate 4.5% among 410,000 | AID 1259415 | activity change, negative = inhibition, % at 57.5 µM | HFF cells, HCMV-luciferase reporter, 72 h; stronger effect = lower value; in the data active = activity change below about -60%; inconclusive = no clear call, values can overlap the other calls; inactive = above about -39%
#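 Human foreskin fibroblasts infected with luciferase-reporter HCMV at MOI 1 PFU/cell, compounds at two doses. Luciferase measured 72 h post infection; normalized to buffer-only basal and Salinomycin (10uM) controls.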
# Pf growth 96h = P. falciparum growth inhibition at 96 hour, primary screen for plastid delayed-death inhibitors; hit rate 6.9% among 320,000; AID 504834; P. falciparum luciferase reporter growth, 96 h; Potency, µM (top dose mostly 28.7 µM), without a hit: at the top dose activity change, negative = inhibition, usual class: inhibitors; also: potency is read from the fitted curve at half-maximal effect
#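 P. falciparum expressing integrated firefly luciferase, in erythrocytes at 2% hematocrit, 0.05% parasitemia, incubated with compounds 96 h at 37 C, 5% CO2. Growth inhibition read as loss of luminescence; two-generation exposure targets delayed-death apicoplast inhibitors.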
# Pf growth 48h = P. falciparum growth inhibition at 48 hours (one generation); hit rate 5.9% among 310,000; Potency, µM (titrated, usually from 28.7 µM), without a hit: top-dose activity change, negative = inhibition, hits mostly inhibitors; P. falciparum luciferase growth in erythrocytes, 48 h; also: potency is read from the fitted curve at half-maximal effect
#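 Cell-based growth assay: transgenic P. falciparum expressing firefly luciferase, cultured in red cells within RPMI 1640 containing 0.5% w/v Albumax, 24 mM bicarbonate and gentamycin. A drop in luciferase activity indicates inhibition.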
# Marburg entry inh = Marburg virus entry inhibition | hit rate 1.8% among 300,000 | Marburg virus pseudotyped entry inhibition, cell reporter | Potency, µM (series often up to 37.8 µM), inactives show at the top dose activity change, negative = inhibition, usual class: inhibitors; calls by dose curve; tested in HEK293 cells; also: potency is read from the fitted curve at half-maximal effect
# HCV inh = blocks hepatitis C virus; Huh7.5.1 HCVcc-Cre infection, luciferase reporter, 44 h; Potency, µM (highest dose often 41.8 µM), for inactives: top-dose activity change, negative = inhibition, actives largely listed as inhibitors; hit rate 3.4% among 340,000; AID 651820; also: potency is read from the fitted curve at half-maximal effect
#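 Luciferase read-out (15 sec integration) after a 15 min room-temperature substrate step quantifies HCVcc-Cre infection. Cells, 1,000 per well, had compound added 4 h post-plating, then virus at ~0.5 moi, and were cultured 44 h.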
# * hit, by the source's call; ? = inconclusive; . = no result given; [ ] = remark or other dose. Rows were chosen to be rich in hits. Some 14% of all compounds tested hit in one or more screens of this group. Unless noted, calls follow the shape of the dose curve; as a rule, active = well fitted inhibition curve with a large enough effect; inconclusive = small, poorly fitted or top-dose-only effect, or another doubt; inactive = no such curve, though single readings can be large or run the other way. % is scaled to controls: 0 for no effect and ±100 for the full control effect.
SMILES,LASV entry inh,HCMV antiviral,Pf growth 96h,Pf growth 48h,Marburg entry inh,HCV inh
COC(=O)[C@@]12C[C@@H](CC(=O)NCc3cccc(C(F)(F)F)c3)C(=O)N(Cc3cccc4ccccc34)C1=CCC(C)(C)C2,.,5.6,.,.,.,.
CCC(=O)Nc1cc2c(cc1C(C)=O)OCCO2,-2.9%,40.1,-21.5%,-19.1%,13.9%,?
CN(C)CCCNC(=S)Nc1ccc(-c2ccccc2)cc1,.,0.0,?,?,.,11.2µM*
CC(NS(=O)(=O)c1ccccc1)C(c1cccs1)N1CCN(c2ccccc2)CC1 (stereo unspecified),?,-33.0,8.28µM*,?,?,-21.0%
CCCN1CCN(CCNC(=O)Nc2ccccc2OCC)CC1,-7.9%[46.1 µM],3.6,.,.,-5.8%[46.1 µM],.
CCOC(=O)C1CCN(C(c2cc3ccc(C)cc3[nH]c2=O)c2nnnn2C2CCCCC2)CC1 (stereo unspecified),?,-32.2,.,1.04µM*,?,-12.4%
COc1ccc(NC(=O)CSc2nc(NS(=O)(=O)c3ccccc3)cc(=O)[nH]2)cc1,6.7%,10.5,10.8%,?,28.9%,10.9%
Cc1ccc(-c2cccc(C3CC=CC4C3C(=O)N(Cc3ccccc3)C4c3cc(C)ccc3F)c2)cc1 (stereo unspecified),.,-39.6,7.38µM*,4.65µM*,.,0.6%
O=C(CSc1nnc(Cc2ccccc2)o1)N1CCCC1,.,0.8,-1.4%,12.8%,.,17.6%
COCCn1c(=NC(=O)c2ccc(S(=O)(=O)N3CCCc4ccccc43)cc2)sc2cc(S(C)(=O)=O)ccc21,?,52.2,1.04µM*,3.29µM*,43.3%,-27.0%
Oc1ccc(C=NN=Cc2ccco2)c(O)c1,-17.4%[46.1 µM],6.3,.,.,-2.5%,-4.1%
COc1cccc(-c2cc(C(=O)Nc3cccc(O)c3)no2)c1,6.51µM*,85.3,-12.7%,222.1%,4.61µM*,-22.3%
Cc1ccc(NC(=O)Cn2c(-c3cncs3)nc3ccccc32)c(Br)c1,0.7%[46.1 µM],-27.8,.,.,-13.4%[46.1 µM],.
O=C(Nc1ccc2c(c1)OCCO2)c1ccc(Br)c(S(=O)(=O)N2CCOCC2)c1,?,-36.7,-19.6%,2.33µM*,?,?
COc1ccc(C2C3=C(CCCC3=O)Nc3ccc4ncccc4c32)cc1OC (stereo unspecified),0.0%,179.4,0.294µM*,-26.9%,?,?
CCOc1ccc(-c2cc(C(=O)Nc3ccc(C)c(NS(C)(=O)=O)c3)[nH]n2)c(C)c1,.,-91.1*,.,.,.,.
Cc1nn(CC(=O)Nc2ccccc2F)c(=O)c2c(C)n(-c3ccc(Cl)cc3)nc12,3.5%[46.1 µM],?,.,.,.,.
CCCCn1c(NCc2ccccc2NS(=O)(=O)c2ccc(C)cc2)nc2ccccc21,?,-23.4,48.3%,?,11.2µM*,?
Cc1ccc(NC(=O)c2ccc(S(=O)(=O)N3CCC(C)CC3)cc2)nc1,-26.4%,-64.0*,?,?,-23.5%,-29.2%
CC1CCN(S(=O)(=O)c2ccc(C(=O)Nc3ncccc3O)cc2)CC1,-1.7%,?,5.22µM*,?,?,-22.8%
COCCNCC1C(Oc2ccc(Cl)cc2)C(=O)N1c1ccccc1C (stereo unspecified),-19.0%,-16.1,188.3%,?,?,5.4%
Cc1c(C)n(C)c2ccc(C(=O)N3CCN(c4ccccn4)CC3)cc12,.,11.0,6.8%,10.4µM*,.,?
CCOC(=O)C1(Cc2ccccc2)CCN(Cc2cccn2-c2cccnc2)CC1,.,-14.5,?,?,.,13.0%
O=C(CSC1c2ccccc2-c2ccccc21)N/N=C/c1ccccc1O,11.6µM*,-95.7*,?,.,8.2µM*,?
C#CCN1C(=O)[C@]2(O[C@H](COc3ccccc3)CC3=C2CCC3)c2ccccc21,?,.,.,.,-41.4%[14.2 µM],.
SMILES,LASV entry inh,HCMV antiviral,Pf growth 96h,Pf growth 48h,Marburg entry inh,HCV inh
CCCCOc1ccc(C(=O)C(CN2CCOCC2)c2ccccc2)cc1 (stereo unspecified),?,-106.8*,?,?,?,?
COc1ccc(C(CC(=O)Nc2ccc(Br)cn2)N2Cc3ccccc3C2=O)cc1 (stereo unspecified),-14.0%[46.1 µM],?,.,.,.,.
Cc1cccc(NC(=O)CSc2nc3c(c(=O)[nH]2)CN(Cc2ccc4c(c2)OCO4)CC3)c1C,-0.2%[46.1 µM],3.6,.,.,-8.5%[46.1 µM],.
O=C(Nc1ccncc1)c1cc(S(=O)(=O)N2CCCCC2)ccc1Cl,?,-32.4,-14.1%,?,?,-18.7%
C=CCn1c(SCC(=O)Nc2cccc3ccccc23)nnc1-c1cnccn1,-16.1%,13.7,?,?,-5.7%,-11.3%
COc1ccccc1C(=O)Nc1ccc(S(=O)(=O)N2CCCCC2)cc1,2.5%,-1.1,?,-16.9%,-29.8%[46.1 µM],?
CCOc1ccc(-n2nc3c(=O)[nH]nc(C)c3c2C)cc1,-3.0%,-32.5,1.7%,11.2%,-42.3%,4.4%
CCOc1ccc(-n2nc3c(Cl)nnc(C)c3c2C)cc1,3.2%,?,0.522µM*,0.329µM*,-0.5%,-12.9%
O=C(Nc1ccc2c(c1)OCO2)c1ccc(Br)c(S(=O)(=O)N2CCCC2)c1,?,-34.7,33.9%,2.62µM*,?,?
CCN1CCN(C(=O)c2ccc3nc(-c4ccccc4)c(-c4ccccc4)nc3c2)CC1,1.8%,21.9,?,5.0%,-34.4%,?
O=C(O)C[C@@H]1C(=O)O[C@@H]2C(COC(=O)c3cc(O)c(O)c(O)c3)O[C@@H](OC(=O)c3cc(O)c(O)c(O)c3)[C@@H](OC(=O)c3cc(O)c(O)c4c3[C@H]1[C@H](O)C(=O)O4)[C@H]2OC(=O)c1cc(O)c(O)c(O)c1 (stereo partly specified),.,.,2.94µM*,3.29µM*,.,.
Cc1c(CCNC(=O)c2c(F)cccc2F)sc2nc(-c3ccc(F)cc3)nn12,12.2%[46.1 µM],-14.1,.,.,.,.
Cc1nn(C(=O)c2ccccc2F)c(C)c1S(=O)(=O)N1CCOCC1,0.2%[46.1 µM],3.0,.,.,.,.
CC(C)(CNC(=O)Cc1ccc(Cl)cc1Cl)N1CCCCC1,-10.2%[46.1 µM],-3.4,-23.8%,-3.6%,?,?
O=S(=O)(NCCc1csc(-c2cccc(F)c2)n1)c1cc(F)ccc1F,-2.8%[46.1 µM],-106.5*,.,.,.,.
CC1(C)OC[C@@H]2O[C@@]3(C(=O)O)OC(C)(C)O[C@@H]3[C@@H]2O1,.,.,-13.5%,3.9%,.,.
CCC(=O)NCc1csc(-c2cccs2)n1,?,-70.3*,74.5%,38.3%,?,15.4%
Cc1cccnc1NC(=O)c1ccccc1-c1ccccc1C(=O)Nc1ncccc1C,7.31µM*,-7.4,37.4%,10.1%,3.7%,10.7%
Cc1cccc(NC(=O)CSc2nc(NS(=O)(=O)c3ccccc3)cc(=O)[nH]2)c1,.,-28.6,10.4µM*,0.0%,.,-5.7%
O=C(CC1CC1)N1CC(=O)N2[C@@H](CO)[C@@H](c3ccc(Br)cc3)[C@@H]2C1,.,-20.8,.,.,.,.
CCN1CCN(C(=O)CCCn2c(C)c3cnn(-c4ccccc4)c(=O)c3c2C)CC1,.,24.8,2.62µM*,.,-3.2%,-30.0%
